The values below come from PubChem BioAssay (EPA / NIEHS).

For orientation: AC50 means the concentration giving half of the maximal activity seen.

Where a structure was tested more than once in an assay, its records may differ in their call. The source made the active and inactive calls. Rule for the calls: active = hit-call score of the fitted dose curve at least 0.9, where 1 is the maximum; inactive = score below 0.9.

Test [1] can be described thus: ATG_GLI_CIS: Attagene CIS-FACTORIAL HepG2 Assay for human Zinc Finger Protein GLI1 (AID 2282945). The settings on record: HepG2, Attagene cis-factorial reporter mRNA, GLI element; actives raise or lower the signal. An outline of the steps:
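Bidirectional curve fits relative to DMSO, using reporter mRNA levels from RT-PCR plus capillary electrophoresis. Cells were HepG2 transiently carrying cis-regulated reporter constructs, harvested 24 h after dosing.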

Test [2] addresses Bile acid receptor (Homo sapiens) (UniProt Q96RI1). Kind of test: ATG_IR1_CIS: Attagene CIS-FACTORIAL HepG2 Assay for human Nuclear Receptor Subfamily 1 Group H Member 4 (NR1H4), IR1 submotif (AID 2282946). Conditions: IR1 reporter transcription, actives raise or lower the signal. A digest of the protocol:
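HepG2 cells transiently transfected with multiplexed cis-element reporter units read endogenous transcription factor activity. After 24 h compound exposure, reporter mRNA was quantified by RT-PCR, fluorescent labelling, HpaI digestion and capillary electrophoresis; bidirectional fitting versus DMSO baseline.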

Test [3] is described as follows: ATG_ISRE_CIS: Attagene CIS-FACTORIAL HepG2 Assay for human Interferon Regulatory Factor 1 (IRF1) binding to an Interferon-Stimulated Response Element (ISRE) (AID 2282948). The settings on record: HepG2 ISRE cis-reporter (Attagene), mRNA transcription readout; actives raise or lower the signal. A digest of the protocol: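 Multiplexed mRNA reporter readout in human liver HepG2 cells: cis-element-driven reporters transfected, compound added for 24 h, transcripts amplified, fluorescently labelled and sized by capillary electrophoresis; curve fitting bidirectional against DMSO.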

The nature of test [4]: ATG_M_32_CIS: Attagene CIS-FACTORIAL HepG2 Assay for M32 Transcription Factor (Internal Marker) (AID 2282949).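 Note: background control marker of the multiplexed CIS panel rather than a real target.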 The settings on record: HepG2 Attagene cis-factorial M32 reporter, mRNA; actives raise or lower the signal. A digest of the protocol: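 HepG2 human liver cells transiently transfected with cis-promoter-driven multiple reporter transcription units, dosed 24 h. Reporter mRNA quantified by RT-PCR, FAM-labelled primer extension, HpaI digest and capillary electrophoresis; bidirectional fit versus DMSO baseline.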

The nature of test [5]: ATG_M_06_CIS: Attagene CIS-FACTORIAL HepG2 Assay for M06 Transcription Factor (Internal Marker) (AID 2282950). Conditions: HepG2 Attagene CIS-FACTORIAL M06 internal marker reporter; actives raise or lower the signal. A digest of the protocol:
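Serves as a background control readout. Transfected HepG2 exposed to compounds for 24 h, then reporter transcripts quantified by fluorescent RT-PCR and capillary electrophoresis. Both directions fitted against DMSO baseline.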

Test [6] can be described thus: ATG_MRE_CIS: Attagene CIS-FACTORIAL HepG2 Assay for human Metal Responsive Element (MRE) (AID 2282954). The settings on record: HepG2 MRE cis-reporter transcription, Attagene multiplex; actives raise or lower the signal. An outline of the steps: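 Endogenous MRE-dependent transcription read as reporter mRNA in transiently transfected human HepG2 cells at 24 h. RNA reverse-transcribed, PCR-amplified, labelled and resolved by capillary electrophoresis; gain or loss relative to DMSO.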

The nature of test [7]: ATG_PBREM_CIS: Attagene CIS-FACTORIAL HepG2 Assay for human Phenobarbital-responsive Enhancer Module (PBREM) (AID 2282955). The settings on record: HepG2 PBREM cis-reporter, Attagene multiplexed transcription; actives raise or lower the signal. A digest of the protocol: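 Fluorescence of labelled reporter cDNA fragments, resolved by capillary electrophoresis, gives mRNA induction in transfected HepG2 cells treated for 24 h; DMSO serves as negative control and baseline.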

Test [8] deals with Paired box protein Pax-6 (Homo sapiens) (UniProt P26367). Briefly: ATG_Pax6_CIS: Attagene CIS-FACTORIAL HepG2 Assay for human Paired Box 6 (PAX6) (AID 2282956). Conditions: HepG2 CIS-FACTORIAL PAX6 reporter transcription, RNA readout; actives raise or lower the signal. A digest of the protocol: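 Fluorescent RT-PCR products separated by capillary electrophoresis report PAX6-linked promoter mRNA in HepG2 cells 24 h post-dose. Curves fitted bidirectionally, DMSO as negative control.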
Paired box protein Pax-6 (Homo sapiens), sequence (P26367 whole entry, looked up): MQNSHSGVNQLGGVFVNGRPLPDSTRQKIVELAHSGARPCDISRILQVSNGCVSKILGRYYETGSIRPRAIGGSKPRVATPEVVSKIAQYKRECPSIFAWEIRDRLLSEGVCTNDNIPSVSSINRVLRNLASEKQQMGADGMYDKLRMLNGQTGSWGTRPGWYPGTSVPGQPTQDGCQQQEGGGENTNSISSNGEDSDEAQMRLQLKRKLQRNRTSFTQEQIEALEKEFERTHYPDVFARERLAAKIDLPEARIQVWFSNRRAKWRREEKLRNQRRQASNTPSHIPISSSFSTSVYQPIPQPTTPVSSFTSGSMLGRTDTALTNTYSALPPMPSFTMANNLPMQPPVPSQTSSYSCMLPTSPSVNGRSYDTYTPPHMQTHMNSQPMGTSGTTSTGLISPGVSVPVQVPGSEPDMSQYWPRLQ

A short description of test [9]: ATG_PXRE_CIS: Attagene CIS-FACTORIAL HepG2 Assay for human Pregnane X Receptor Element (PXRE) (AID 2282957). The settings on record: HepG2 Attagene CIS-FACTORIAL PXRE reporter, mRNA; actives raise or lower the signal. A digest of the protocol: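 Using HepG2 transfected with multiple reporter transcription units, endogenous factor-driven transcription was scored as reporter mRNA after 24 h exposure.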

Test [10] in a line: ATG_PPRE_CIS: Attagene CIS-FACTORIAL HepG2 Assay for human Peroxisome Proliferator-activated Response Element (PPRE) (AID 2282958). The settings on record: HepG2 PPRE cis-element reporter, Attagene transcription factor profiling; actives raise or lower the signal. A digest of the protocol: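 Cells are first transfected transiently with the multiplexed reporter library, then dosed for 24 h. Total RNA is reverse-transcribed, amplified, fluorescently end-labeled and HpaI-cut before capillary electrophoresis; activity is fitted bidirectionally against DMSO controls.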

Test [11] is described as follows: ATG_RORE_CIS: Attagene CIS-FACTORIAL HepG2 Assay for human RAR-related Orphan Receptor Element (RORE) (AID 2282959). The settings on record: HepG2 Attagene cis-factorial RORE reporter, mRNA; actives raise or lower the signal. A digest of the protocol:
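Cells were HepG2 carrying transfected cis-regulated reporter constructs, dosed for 24 hours. Total RNA was reverse-transcribed and reporter cDNA amplified, fluorescently labeled and sized by capillary electrophoresis. Activity was fitted bidirectionally relative to DMSO.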

Test [12] can be described thus: ATG_Sox_CIS: Attagene CIS-FACTORIAL HepG2 Assay for human SRY-box transcription factor (SOX) (AID 2282960). The settings on record: HepG2 Attagene cis-factorial SOX reporter, mRNA; actives raise or lower the signal. An outline of the steps: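 Transient MRTU transfection of HepG2; 24 h compound incubation; TriZol RNA, oligo(dT) RT, PCR, 6-FAM primer extension, HpaI cut, CE. Bidirectional fit, DMSO = baseline.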

Test [13] deals with Transcription factor Sp1 (Homo sapiens) (UniProt P08047). Briefly: ATG_Sp1_CIS: Attagene CIS-FACTORIAL HepG2 Assay for human Specificity Protein 1 (Sp1) (AID 2282961). The settings on record: HepG2 Sp1 cis-reporter transcription, actives raise or lower the signal. An outline of the steps:
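Endogenous Sp1 activity was gauged in human liver HepG2 cells bearing transfected reporter units under a cis-regulating promoter. After 24 h dosing, reporter mRNA was quantified by RT-PCR with capillary electrophoresis, and activity fitted bidirectionally versus DMSO.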

Test [14] can be described thus: ATG_SREBP_CIS: Attagene CIS-FACTORIAL HepG2 Assay for human Sterol Regulatory Element Binding (SREBP) (AID 2282962). The settings on record: HepG2 Attagene cis-factorial SREBP reporter, mRNA; actives raise or lower the signal. An outline of the steps:
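Endogenous factor activity is measured in HepG2 through multiplexed reporter units under cis-element control. Following a 24 h incubation, reporter transcripts are reverse-transcribed, PCR-amplified and sized by capillary electrophoresis; activity is fitted in both directions relative to DMSO.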

The target of test [15] is Signal transducer and activator of transcription 3 (Homo sapiens) (UniProt P40763). Kind of test: ATG_STAT3_CIS: Attagene CIS-FACTORIAL HepG2 Assay for human Signal Transducer and Activator of Transcription 3 (STAT3) (AID 2282963). Conditions: HepG2, Attagene cis-factorial STAT3 reporter transcription; actives raise or lower the signal. A digest of the protocol: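 Readout is reporter transcript quantified by RT-PCR and capillary electrophoresis, with 6-FAM primer extension and HpaI digestion. Total RNA is taken 24 h after dosing transiently transfected HepG2 carrying cis-regulated reporter units. Bidirectional fit against DMSO.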
Signal transducer and activator of transcription 3 (Homo sapiens), sequence (P40763 whole entry, looked up): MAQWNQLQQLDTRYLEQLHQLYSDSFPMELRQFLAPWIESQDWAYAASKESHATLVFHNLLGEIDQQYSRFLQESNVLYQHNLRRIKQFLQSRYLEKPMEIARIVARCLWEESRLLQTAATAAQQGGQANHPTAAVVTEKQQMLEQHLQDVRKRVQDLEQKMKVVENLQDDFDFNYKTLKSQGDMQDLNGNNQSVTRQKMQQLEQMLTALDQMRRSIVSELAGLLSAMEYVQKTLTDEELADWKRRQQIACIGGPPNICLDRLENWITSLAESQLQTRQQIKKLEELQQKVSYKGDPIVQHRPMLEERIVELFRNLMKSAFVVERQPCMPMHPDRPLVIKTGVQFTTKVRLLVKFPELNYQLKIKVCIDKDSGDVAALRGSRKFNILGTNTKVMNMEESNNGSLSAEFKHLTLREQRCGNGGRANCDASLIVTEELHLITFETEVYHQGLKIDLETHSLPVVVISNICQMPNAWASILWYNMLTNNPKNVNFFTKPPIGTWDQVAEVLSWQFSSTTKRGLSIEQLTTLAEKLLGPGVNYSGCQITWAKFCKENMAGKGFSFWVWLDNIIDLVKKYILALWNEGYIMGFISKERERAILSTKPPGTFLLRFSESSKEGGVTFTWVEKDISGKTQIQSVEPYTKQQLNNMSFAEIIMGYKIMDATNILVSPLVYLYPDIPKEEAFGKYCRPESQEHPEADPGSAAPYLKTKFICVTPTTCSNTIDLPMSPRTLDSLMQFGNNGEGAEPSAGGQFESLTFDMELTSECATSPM

Test [16] is described as follows: ATG_TA_CIS: Attagene CIS-FACTORIAL HepG2 Assay for human TA Basal Promoter (AID 2282964). Conditions: HepG2 Attagene CIS-factorial TA basal promoter reporter; actives raise or lower the signal. A digest of the protocol:
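Background-control readout: TA basal promoter reporter mRNA, fitted in both directions relative to DMSO. Measured by RT-PCR and capillary electrophoresis 24 hours after treating HepG2 human liver cells transiently carrying multiplexed cis-regulated reporter constructs.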

In test [17] the target is Hypoxia-inducible factor 1-alpha (Homo sapiens) (UniProt Q16665). Kind of test: ATG_HIF1a_CIS: Attagene CIS-FACTORIAL HepG2 Assay for human Hypoxia Inducible Factor 1 (HIF1A) (AID 2282951). Conditions: HepG2 Attagene cis-factorial HIF1a reporter transcription; actives raise or lower the signal. An outline of the steps: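 Measures endogenous transcription-factor activity through cis-regulated reporter mRNA in HepG2. Cells dosed 24 h; transcripts quantified by RT-PCR with 6-FAM-labelled products separated by capillary electrophoresis; DMSO serves as negative control.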
Hypoxia-inducible factor 1-alpha (Homo sapiens), sequence (Q16665 whole entry, looked up): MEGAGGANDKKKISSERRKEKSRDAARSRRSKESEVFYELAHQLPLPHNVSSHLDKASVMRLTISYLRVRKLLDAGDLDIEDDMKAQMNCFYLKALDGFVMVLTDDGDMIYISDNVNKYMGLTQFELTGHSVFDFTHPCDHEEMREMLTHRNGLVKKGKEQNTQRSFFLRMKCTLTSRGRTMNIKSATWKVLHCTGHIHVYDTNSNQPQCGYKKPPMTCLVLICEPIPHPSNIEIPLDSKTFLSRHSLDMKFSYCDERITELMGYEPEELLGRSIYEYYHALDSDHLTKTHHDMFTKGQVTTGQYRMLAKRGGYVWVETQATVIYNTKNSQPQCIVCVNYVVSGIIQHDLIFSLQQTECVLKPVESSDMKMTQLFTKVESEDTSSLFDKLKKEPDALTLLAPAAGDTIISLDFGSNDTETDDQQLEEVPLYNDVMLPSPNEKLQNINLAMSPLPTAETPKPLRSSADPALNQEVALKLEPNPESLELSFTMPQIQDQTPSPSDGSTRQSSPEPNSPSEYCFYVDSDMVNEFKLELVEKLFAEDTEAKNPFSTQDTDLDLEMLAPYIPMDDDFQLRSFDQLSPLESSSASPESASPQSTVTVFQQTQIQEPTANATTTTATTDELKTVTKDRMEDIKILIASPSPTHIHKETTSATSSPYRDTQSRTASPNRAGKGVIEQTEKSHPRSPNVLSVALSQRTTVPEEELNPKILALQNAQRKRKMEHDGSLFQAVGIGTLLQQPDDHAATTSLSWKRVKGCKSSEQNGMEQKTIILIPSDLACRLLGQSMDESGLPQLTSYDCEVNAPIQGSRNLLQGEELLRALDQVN

Test [18] has as its target Hepatocyte nuclear factor 6 (Homo sapiens) (UniProt Q9UBC0). Briefly: ATG_HNF6_CIS: Attagene CIS-FACTORIAL HepG2 Assay for human Hepatocyte Nuclear Factor 6 (HNF6) (AID 2282952). Conditions: HepG2 Attagene cis-factorial HNF6 reporter transcription; actives raise or lower the signal. An outline of the steps: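 Using cis-element reporters in HepG2 liver cells, the assay tracks endogenous factor-driven transcription 24 h post-dosing. Signal comes from 6-FAM-labelled, HpaI-digested RT-PCR fragments, with gain or loss scored against DMSO.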

Test [19] has as its target Heat shock factor protein 1 (Homo sapiens) (UniProt Q00613). Kind of test: ATG_HSE_CIS: Attagene CIS-FACTORIAL HepG2 Assay for human Heat Shock Transcription Factor 1 (HSE) (AID 2282953). Conditions: HepG2 HSE cis-reporter, Attagene RNA transcription; actives raise or lower the signal. A digest of the protocol:
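Endogenous transcription factor activity in transiently transfected HepG2, read as reporter mRNA by RT-PCR with fluorescent capillary electrophoresis after 24 h. Gain or loss of signal fitted versus DMSO baseline.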

Bile acid receptor (Homo sapiens), sequence (Q96RI1 whole entry, looked up): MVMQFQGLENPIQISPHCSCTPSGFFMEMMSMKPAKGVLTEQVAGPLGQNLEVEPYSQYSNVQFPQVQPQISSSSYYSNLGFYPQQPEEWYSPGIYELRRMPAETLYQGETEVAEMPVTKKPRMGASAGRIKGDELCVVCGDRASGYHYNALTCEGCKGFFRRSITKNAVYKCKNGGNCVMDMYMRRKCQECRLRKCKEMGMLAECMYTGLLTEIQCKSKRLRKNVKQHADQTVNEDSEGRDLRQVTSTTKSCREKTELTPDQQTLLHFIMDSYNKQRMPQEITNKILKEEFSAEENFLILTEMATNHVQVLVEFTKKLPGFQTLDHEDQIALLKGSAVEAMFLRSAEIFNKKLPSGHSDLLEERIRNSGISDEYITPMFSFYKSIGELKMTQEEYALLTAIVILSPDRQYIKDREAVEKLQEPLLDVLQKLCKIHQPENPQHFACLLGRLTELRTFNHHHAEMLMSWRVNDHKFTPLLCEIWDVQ
Transcription factor Sp1 (Homo sapiens), sequence (P08047 whole entry, looked up): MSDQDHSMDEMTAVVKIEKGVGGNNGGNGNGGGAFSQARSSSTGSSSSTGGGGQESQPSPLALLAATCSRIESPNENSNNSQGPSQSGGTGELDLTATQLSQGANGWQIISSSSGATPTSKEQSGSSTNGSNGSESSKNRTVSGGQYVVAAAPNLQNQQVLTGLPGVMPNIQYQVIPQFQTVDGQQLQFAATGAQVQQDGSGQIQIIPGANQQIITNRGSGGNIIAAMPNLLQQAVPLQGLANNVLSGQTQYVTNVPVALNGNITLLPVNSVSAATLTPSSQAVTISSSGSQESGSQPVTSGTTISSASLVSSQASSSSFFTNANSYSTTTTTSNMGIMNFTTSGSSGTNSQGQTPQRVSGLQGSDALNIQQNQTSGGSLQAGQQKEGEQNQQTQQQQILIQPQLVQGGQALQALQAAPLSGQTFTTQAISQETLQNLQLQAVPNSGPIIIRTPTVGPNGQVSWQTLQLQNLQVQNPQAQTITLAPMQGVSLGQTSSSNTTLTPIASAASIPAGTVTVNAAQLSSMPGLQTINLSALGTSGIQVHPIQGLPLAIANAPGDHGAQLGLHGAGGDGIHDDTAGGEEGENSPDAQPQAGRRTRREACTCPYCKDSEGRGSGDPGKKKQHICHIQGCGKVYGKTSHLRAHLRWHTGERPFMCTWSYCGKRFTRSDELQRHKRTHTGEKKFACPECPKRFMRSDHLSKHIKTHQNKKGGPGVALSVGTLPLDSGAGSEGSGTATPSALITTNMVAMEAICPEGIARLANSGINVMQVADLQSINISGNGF
Heat shock factor protein 1 (Homo sapiens), sequence (Q00613 whole entry, looked up): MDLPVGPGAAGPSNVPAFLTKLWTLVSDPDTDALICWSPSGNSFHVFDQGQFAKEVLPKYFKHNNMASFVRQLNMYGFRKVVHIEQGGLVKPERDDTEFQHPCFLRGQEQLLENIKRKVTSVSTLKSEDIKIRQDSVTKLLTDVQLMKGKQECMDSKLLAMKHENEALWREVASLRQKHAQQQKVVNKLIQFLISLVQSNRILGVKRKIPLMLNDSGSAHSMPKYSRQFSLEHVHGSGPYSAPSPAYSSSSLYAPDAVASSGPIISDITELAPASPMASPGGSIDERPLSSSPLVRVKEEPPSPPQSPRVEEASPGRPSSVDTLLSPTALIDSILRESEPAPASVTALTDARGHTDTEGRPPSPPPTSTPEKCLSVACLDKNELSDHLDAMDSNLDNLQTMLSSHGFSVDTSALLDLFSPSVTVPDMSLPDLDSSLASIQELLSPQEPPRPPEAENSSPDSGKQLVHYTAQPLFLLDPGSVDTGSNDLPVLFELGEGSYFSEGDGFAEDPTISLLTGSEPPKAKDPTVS
Hepatocyte nuclear factor 6 (Homo sapiens), sequence (Q9UBC0 whole entry, looked up, the tested form may be a part): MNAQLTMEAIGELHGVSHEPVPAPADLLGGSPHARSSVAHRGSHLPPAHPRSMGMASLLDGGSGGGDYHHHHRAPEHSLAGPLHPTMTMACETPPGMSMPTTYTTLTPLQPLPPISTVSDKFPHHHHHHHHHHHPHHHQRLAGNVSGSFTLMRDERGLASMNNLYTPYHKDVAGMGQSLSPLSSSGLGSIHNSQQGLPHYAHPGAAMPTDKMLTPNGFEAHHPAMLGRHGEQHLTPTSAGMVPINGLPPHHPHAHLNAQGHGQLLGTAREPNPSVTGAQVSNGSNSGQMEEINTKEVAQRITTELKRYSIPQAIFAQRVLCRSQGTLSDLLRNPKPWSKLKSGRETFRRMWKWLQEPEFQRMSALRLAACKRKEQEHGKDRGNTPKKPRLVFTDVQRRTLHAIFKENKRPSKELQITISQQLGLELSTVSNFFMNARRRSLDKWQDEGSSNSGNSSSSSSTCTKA

On to `CC(C)(C)C(=O)CC(=O)C(F)(F)C(F)(F)C(F)(F)F`, for which the compound was called inactive in [1], in test [2], in test [3], in test [4], in test [5] and in [6]. For the same compound, the outcome in [7], in test [8], in [9], in test [10], in test [11] and in test [12] was inactive. Moreover, the compound was called inactive in test [13], in test [14], in test [15] and in test [16].
On to `O=C(C=Cc1ccccc1)OCC=Cc1ccccc1`, for which the result in [1], in [2], in [3], in test [4], in test [5] and in [6] was inactive. Further, the result in test [7], in test [8], in test [10], in test [11], in test [13] and in test [15] was inactive. In addition, the call in [16] was inactive. The AC50 in [9] is 15.9 µM (active).
For `OC[C@@H](O)[C@@H](O)[C@H](O)[C@@H](O)CO`, the call in [1], in test [3], in test [4], in [5], in [17] and in test [18] was inactive. For the same compound, the compound was classed as inactive in test [19], in test [6], in test [8], in test [9], in test [11] and in test [12]. Besides, the result in test [13], in [14], in [15] and in test [16] was inactive. Also, the AC50 in [9] was 26.3 µM (active).
With `CS(C)(=O)=O`, the compound was called inactive in test [1], in test [2], in test [3], in test [4], in [5] and in [19]. Also, the outcome in [6], in [7], in test [8], in test [10], in test [12] and in test [13] was inactive. Moreover, the compound was called inactive in test [15] and in test [16]. In [9], the AC50 was 4.43 µM (active).
